The record followed here is ChEMBL document CHEMBL1961873, “Compounds: GSK PKIS; Assays: Nanosyn kinase panel” (2012).

Several values for one entry are separate records, joined by “and”; a condition that tells them apart may be missing. Identical values can stand only once.

Experiment [1] deals with Fibroblast growth factor receptor 4 (Homo sapiens) (UniProt P22455). To be noted: at 1 µM.
Experiment [2] concerns the target Tyrosine-protein kinase Fgr (Homo sapiens) (UniProt P09769). To be noted: at 0.1 µM.
Experiment [3] shares this target. To be noted: at 1 µM.
For experiment [4], the target named is Vascular endothelial growth factor receptor 1 (Homo sapiens) (UniProt P17948). As to conditions: at 0.1 µM.
Vascular endothelial growth factor receptor 1 (Homo sapiens), sequence (P17948 whole entry): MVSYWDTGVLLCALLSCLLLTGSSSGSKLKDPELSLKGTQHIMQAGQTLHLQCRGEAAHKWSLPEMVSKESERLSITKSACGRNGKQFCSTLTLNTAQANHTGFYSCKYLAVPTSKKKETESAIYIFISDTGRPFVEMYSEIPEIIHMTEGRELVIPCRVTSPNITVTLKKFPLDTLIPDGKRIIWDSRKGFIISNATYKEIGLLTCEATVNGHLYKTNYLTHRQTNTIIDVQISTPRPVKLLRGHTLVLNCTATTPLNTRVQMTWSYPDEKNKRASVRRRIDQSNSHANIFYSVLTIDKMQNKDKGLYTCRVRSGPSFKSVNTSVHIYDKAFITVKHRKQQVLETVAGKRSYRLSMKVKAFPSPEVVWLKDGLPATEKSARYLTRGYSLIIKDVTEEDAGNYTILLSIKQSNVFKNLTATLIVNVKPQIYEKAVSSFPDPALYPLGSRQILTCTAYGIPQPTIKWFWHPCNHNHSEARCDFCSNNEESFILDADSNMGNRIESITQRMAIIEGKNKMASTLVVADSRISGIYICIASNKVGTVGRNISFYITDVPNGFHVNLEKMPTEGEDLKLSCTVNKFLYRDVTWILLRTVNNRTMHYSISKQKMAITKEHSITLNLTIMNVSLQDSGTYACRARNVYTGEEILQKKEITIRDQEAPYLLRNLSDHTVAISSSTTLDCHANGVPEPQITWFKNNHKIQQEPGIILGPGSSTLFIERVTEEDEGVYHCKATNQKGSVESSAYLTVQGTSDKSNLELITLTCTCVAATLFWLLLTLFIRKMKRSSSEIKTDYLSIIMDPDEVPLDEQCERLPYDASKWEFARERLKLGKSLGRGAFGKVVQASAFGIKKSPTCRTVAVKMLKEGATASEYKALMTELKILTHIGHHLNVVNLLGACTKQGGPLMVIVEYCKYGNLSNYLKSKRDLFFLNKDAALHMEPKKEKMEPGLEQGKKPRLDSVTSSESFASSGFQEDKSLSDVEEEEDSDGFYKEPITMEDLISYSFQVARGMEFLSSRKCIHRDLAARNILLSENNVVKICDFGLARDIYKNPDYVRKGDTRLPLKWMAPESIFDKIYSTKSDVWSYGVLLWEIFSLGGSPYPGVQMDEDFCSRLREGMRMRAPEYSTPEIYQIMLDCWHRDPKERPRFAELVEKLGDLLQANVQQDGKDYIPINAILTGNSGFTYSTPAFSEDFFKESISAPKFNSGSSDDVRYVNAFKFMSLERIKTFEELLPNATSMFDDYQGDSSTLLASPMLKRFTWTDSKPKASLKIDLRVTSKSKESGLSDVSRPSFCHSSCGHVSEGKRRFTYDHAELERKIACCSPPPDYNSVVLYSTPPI
Experiment [5] shares this target. To be noted: at 1 µM.
The target of experiment [6] is Receptor-type tyrosine-protein kinase FLT3 (Homo sapiens) (UniProt P36888). As to conditions: at 0.1 µM.
Experiment [7] shares this target. To be noted: at 1 µM.
Experiment [8] has as its system T1, Receptor-type tyrosine-protein kinase FLT3 (Homo sapiens), P36888 [D835Y].
T1 sequence (whole entry): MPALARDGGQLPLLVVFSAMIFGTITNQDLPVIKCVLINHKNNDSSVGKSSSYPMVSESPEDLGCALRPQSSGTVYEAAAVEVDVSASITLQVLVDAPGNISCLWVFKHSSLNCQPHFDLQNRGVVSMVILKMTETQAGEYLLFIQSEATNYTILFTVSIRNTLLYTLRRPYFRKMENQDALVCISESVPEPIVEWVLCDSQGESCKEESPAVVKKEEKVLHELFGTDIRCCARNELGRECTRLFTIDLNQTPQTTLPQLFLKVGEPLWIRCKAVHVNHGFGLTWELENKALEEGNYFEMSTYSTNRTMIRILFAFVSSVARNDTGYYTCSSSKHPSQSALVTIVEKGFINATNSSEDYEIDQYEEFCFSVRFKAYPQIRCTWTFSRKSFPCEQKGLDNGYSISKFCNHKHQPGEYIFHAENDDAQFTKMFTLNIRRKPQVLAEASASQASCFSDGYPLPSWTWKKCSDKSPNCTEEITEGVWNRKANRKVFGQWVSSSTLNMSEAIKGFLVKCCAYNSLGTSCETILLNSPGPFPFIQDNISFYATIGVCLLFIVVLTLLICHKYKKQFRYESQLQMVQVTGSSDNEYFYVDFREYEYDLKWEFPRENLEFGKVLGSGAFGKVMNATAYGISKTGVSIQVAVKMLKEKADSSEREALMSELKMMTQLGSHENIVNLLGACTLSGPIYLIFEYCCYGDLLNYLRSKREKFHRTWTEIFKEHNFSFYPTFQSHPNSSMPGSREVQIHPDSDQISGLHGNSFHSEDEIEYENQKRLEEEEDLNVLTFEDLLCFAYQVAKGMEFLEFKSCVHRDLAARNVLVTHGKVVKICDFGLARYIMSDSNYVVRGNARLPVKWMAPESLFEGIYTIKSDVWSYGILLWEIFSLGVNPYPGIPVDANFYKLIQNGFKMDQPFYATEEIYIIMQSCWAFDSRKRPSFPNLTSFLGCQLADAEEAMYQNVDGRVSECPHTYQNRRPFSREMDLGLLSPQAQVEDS
To be noted: at 0.1 µM.

Experiment [9] concerns the target Non-receptor tyrosine-protein kinase TYK2 (Homo sapiens) (UniProt P29597). As to conditions: at 1 µM.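 Also: values are mean percent inhibition of TYK2 kinase.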
Experiment [10] deals with T2, Tyrosine-protein kinase receptor TYRO3 (Homo sapiens) (UniProt Q06418).
T2 sequence (whole entry): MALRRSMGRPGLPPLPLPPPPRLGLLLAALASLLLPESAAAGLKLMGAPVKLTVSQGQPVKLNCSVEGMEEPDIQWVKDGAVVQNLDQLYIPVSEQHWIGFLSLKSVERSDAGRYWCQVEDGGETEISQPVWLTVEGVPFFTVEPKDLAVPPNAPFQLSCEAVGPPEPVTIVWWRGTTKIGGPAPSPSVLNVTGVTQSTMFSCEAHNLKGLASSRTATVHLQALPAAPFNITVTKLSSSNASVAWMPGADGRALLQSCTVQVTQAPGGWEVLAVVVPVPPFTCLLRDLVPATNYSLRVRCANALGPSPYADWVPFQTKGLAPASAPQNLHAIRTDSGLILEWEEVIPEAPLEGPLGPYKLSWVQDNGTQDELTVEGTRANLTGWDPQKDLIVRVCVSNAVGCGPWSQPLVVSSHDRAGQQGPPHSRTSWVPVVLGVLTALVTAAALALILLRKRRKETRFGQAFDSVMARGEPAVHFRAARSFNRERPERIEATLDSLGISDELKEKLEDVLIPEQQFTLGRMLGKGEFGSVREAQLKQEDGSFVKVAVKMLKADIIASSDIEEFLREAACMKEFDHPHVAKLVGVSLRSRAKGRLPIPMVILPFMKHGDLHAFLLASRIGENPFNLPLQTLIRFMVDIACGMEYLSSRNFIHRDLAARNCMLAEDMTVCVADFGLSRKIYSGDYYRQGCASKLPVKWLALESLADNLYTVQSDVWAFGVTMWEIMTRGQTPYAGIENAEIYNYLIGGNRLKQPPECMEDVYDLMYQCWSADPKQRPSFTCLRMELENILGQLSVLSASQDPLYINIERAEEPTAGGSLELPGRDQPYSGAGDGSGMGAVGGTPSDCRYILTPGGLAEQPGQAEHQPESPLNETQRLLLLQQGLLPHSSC
As to conditions: at 0.1 µM.

Fibroblast growth factor receptor 4 (Homo sapiens), sequence (P22455 22-802 limits assumed): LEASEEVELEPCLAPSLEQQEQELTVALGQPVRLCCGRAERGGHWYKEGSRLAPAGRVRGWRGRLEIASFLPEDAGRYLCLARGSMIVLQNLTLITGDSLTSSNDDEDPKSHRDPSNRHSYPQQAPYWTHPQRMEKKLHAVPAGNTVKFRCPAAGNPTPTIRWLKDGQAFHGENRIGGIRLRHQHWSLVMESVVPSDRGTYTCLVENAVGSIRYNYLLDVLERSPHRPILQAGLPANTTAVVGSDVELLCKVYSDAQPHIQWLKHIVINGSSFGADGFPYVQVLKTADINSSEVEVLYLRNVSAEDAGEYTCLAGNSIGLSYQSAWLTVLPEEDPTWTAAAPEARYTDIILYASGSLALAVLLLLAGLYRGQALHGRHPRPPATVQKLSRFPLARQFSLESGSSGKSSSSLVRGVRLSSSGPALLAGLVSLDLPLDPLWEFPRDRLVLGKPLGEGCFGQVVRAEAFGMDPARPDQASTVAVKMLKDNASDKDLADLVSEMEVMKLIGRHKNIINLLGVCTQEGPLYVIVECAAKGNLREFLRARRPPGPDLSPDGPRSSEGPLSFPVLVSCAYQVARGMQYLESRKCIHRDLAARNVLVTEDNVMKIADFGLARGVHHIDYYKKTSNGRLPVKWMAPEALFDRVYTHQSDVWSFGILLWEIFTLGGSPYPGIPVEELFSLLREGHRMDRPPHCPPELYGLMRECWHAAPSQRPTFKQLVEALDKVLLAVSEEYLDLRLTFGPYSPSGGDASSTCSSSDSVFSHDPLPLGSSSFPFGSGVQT
Tyrosine-protein kinase Fgr (Homo sapiens), sequence (P09769 2-529 limits assumed): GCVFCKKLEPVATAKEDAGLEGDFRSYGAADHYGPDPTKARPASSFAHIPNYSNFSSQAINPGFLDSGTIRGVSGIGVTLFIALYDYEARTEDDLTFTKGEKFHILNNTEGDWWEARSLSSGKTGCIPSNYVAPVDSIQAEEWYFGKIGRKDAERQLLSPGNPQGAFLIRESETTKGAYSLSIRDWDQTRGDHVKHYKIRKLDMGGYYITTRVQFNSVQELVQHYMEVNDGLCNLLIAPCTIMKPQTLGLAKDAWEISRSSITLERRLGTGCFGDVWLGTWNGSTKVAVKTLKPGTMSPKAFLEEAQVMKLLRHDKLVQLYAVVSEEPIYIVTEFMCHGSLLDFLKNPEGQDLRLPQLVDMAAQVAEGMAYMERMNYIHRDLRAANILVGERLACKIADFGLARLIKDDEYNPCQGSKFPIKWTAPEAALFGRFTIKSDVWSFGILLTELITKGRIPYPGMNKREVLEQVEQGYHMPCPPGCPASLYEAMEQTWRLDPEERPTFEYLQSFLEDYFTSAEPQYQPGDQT
Non-receptor tyrosine-protein kinase TYK2 (Homo sapiens), sequence (P29597 whole entry): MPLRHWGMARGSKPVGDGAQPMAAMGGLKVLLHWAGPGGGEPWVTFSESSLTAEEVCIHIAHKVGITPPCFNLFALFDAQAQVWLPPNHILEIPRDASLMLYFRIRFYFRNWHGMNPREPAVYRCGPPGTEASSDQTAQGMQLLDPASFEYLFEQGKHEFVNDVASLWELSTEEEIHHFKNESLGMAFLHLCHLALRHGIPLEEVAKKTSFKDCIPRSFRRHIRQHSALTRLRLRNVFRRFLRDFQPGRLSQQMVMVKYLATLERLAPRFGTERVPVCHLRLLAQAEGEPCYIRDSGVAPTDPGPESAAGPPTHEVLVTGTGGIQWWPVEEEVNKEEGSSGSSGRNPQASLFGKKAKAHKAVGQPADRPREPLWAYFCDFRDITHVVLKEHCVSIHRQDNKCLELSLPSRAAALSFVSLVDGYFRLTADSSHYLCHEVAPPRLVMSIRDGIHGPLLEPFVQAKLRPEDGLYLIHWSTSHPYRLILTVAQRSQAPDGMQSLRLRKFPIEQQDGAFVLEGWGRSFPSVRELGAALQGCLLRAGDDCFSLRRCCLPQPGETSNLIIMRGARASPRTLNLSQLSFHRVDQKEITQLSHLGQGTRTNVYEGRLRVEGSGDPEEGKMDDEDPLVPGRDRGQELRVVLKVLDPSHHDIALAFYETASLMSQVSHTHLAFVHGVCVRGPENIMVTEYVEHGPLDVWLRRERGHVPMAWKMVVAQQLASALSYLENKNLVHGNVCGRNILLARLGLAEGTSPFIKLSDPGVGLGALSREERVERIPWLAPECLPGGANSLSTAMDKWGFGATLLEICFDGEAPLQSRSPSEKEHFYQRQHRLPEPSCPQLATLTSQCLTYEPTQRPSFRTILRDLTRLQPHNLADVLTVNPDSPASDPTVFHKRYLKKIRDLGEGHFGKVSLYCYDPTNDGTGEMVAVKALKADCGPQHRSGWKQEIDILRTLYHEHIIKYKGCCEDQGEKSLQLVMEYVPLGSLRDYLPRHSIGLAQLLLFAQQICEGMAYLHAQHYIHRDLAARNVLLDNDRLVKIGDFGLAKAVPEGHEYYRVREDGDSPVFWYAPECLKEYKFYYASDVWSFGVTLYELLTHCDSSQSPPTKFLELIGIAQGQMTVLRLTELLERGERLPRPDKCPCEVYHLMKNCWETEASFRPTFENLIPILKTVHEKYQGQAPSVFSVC

On to `Cc1cc(O)cc(C)c1/C=C/c1cncc(C(=O)OC(C)(C)C)c1`, for which the inhibition (as a rule, the relative decrease from the control value, in per cent) in experiment [1] was 2.64%; in experiment [2], 8.01%; in experiment [3] it was 34%; in [4], 2.02%; in [5] it was 2.37%; in experiment [6], 2.32%. Besides, the inhibition is 1.9% in experiment [7], -1.99% in [8], -2.24% in experiment [9] and 3.2% in experiment [10].
Regarding `COc1ccc(Nc2ncc(-c3ccccc3)o2)cc1OC`, the inhibition in experiment [1] is 1.3%; in experiment [2], 3.96%; in [3], 31.4%; in experiment [4], 6.85%; in experiment [5] it was 23.6%; in experiment [6], 76.6%. In addition, the inhibition in experiment [7] was 89.4%; in experiment [8], 15.2%; in [9], 5.03%; in [10], 0.14%.
In the case of `COc1ccc2ncn(-c3cc(O[C@H](C)c4ccccc4C(F)(F)F)c(C(N)=O)s3)c2c1`, the inhibition is 3.29% in [1]; 0.34% in experiment [2]; 1.98% in experiment [3]; -2.14% in experiment [4]; 1.15% in [5]; -1.48% in [6]. Further, the inhibition is 8.06% in [7], -1.49% in experiment [8], -1.84% in experiment [9] and -0.34% in experiment [10].
In the case of `COc1cc(Nc2ncc(-c3ccccc3)o2)cc(OC)c1`, the inhibition in [1] was -0.29%; in [2], 5.71%; in experiment [3], 30.2%; in experiment [4] it was 4.69%; in [5] it was 18.8%; in [6], 71.8%. The inhibition in experiment [7] is 90.5%; in experiment [8], 5.63%; in experiment [9], -1.72%; in experiment [10], 2.81%.
`Nc1ncnc2occ(-c3ccc(NC(=O)Nc4cc(C(F)(F)F)ccc4F)cc3)c12`: the inhibition in experiment [1] is 16.7% and 10%; in [2], 3.04% and 0.42%; in experiment [3], 24.4% and 11.4%; in experiment [4], 37.5% and 26.9%; in experiment [5] it was 84.5% and 74.3%; in experiment [6], 65.9% and 59.9%. Moreover, the inhibition in experiment [7] was 89.1% and 89.5%; in [8], 18% and 5.3%; in experiment [9], -7.38% and 0.28%; in [10] it was 5.11% and -0.01%.
With `Fc1cccc(COc2ccc(Nc3ncncc3C#Cc3ccccc3)cc2Cl)c1`, the inhibition in [1] was found to be 0.25%; in experiment [2], 5.41%; in [3] it was 2.24%; in [4], 1.51%; in [5] it was 1.02%; in experiment [6] it was 2.67%. Further, the inhibition is 5.4% in [7], 4.26% in experiment [8], -1.45% in experiment [9] and 2.1% in [10].
Take `CS(=O)(=O)Nc1ccc(-c2ccc3c(NC(=O)C4CC4)n[nH]c3c2)cc1`: the inhibition was 0.84% in [1]; 1.59% in experiment [2]; 7.28% in experiment [3]; 1.26% in experiment [4]; 3.04% in experiment [5]; -0.08% in [6]. Moreover, the inhibition was 5.66% in experiment [7], 1.14% in experiment [8], -2.13% in [9] and 2.75% in experiment [10].
Regarding `CC1=C(C(=O)Nc2ccc3[nH]ncc3c2)C(c2ccc(F)cc2)N=C(c2ccc(C(F)(F)F)nc2)N1` (stereo not given), the inhibition in [1] was 4.41%; in experiment [2], 1.36%; in [3] it was 7.33%; in [4] it was 2.08%; in experiment [5], 3.96%; in experiment [6], -0.83%. Besides, the inhibition in [7] was 4.45%; in experiment [8], -1.1%; in experiment [9], -2.96%; in experiment [10], 2.47%.
As for `CCN1CCC(C(=O)Nc2n[nH]c3nnc(-c4cccc(F)c4F)cc23)CC1`, the inhibition in experiment [1] worked out at 1.49%; in [2], 1.72%; in [3], 3.35%; in experiment [4], 0.76%; in experiment [5], 1.26%; in experiment [6], 1.71%. In addition, the inhibition in [7] is 6.05%; in experiment [8] it was -1.16%; in experiment [9], -3.82%; in [10] it was -1.35%.
Consider `Cc1cc(O)cc(C)c1/C=C/c1cncc(C(N)=O)c1`, for which the inhibition in [1] was 0.95%; in [2], 5.81%; in experiment [3], 38.1%; in experiment [4] it was 1.23%; in experiment [5], 4.11%; in [6] it was 1.9%. The inhibition in experiment [7] was 2.11%; in experiment [8], -5.07%; in [9] it was -0.58%; in [10], 2.41%.
Consider `CC1(C)CC(n2cnc(-c3ccc(F)cc3)c2-c2ccnc(N)n2)CC(C)(C)N1`, for which the inhibition in experiment [1] worked out at 2.01%; in [2], 0.26%; in [3] it was 3.54%; in [4], 1.16%; in [5] it was 1.59%; in [6], 0.9%. The inhibition is -0.24% in [7], 2.51% in experiment [8], 0.03% in experiment [9] and 0.59% in experiment [10].
Consider `CS(=O)(=O)CCNCc1ccoc1-c1ccc2ncnc(Nc3ccc(OCc4ccccc4)cc3)c2c1`, for which the inhibition in experiment [1] was 1.85%; in experiment [2], 2.61%; in experiment [3], 12.6%; in experiment [4] it was 2.35%; in [5], -0.36%; in [6], 1.82%. The inhibition in experiment [7] was 6.53%; in experiment [8], -4.02%; in [9], 0.15%; in experiment [10] it was 0.96%.
For `N#Cc1cccc(Nc2ncc(-c3ccccc3)o2)c1`, the inhibition in [1] was 3.3%; in experiment [2] it was 5.47%; in experiment [3], 13.5%; in experiment [4], 2.46%; in experiment [5] it was 9.52%; in [6], 12%. Besides, the inhibition in [7] is 61.8%; in experiment [8], 3.75%; in [9], -1.92%; in experiment [10] it was 1.76%.
Take `CCOc1ccc2c(-c3ccnc(Nc4cc(OC)cc(C(F)(F)F)c4)n3)cnn2n1`: the inhibition in [1] was 3.56%; in [2], 1.32%; in experiment [3], 9.11%; in experiment [4] it was 1.04%; in experiment [5] it was 5.65%; in experiment [6] it was 2.11%. Also, the inhibition came to 15.1% in experiment [7], 2.53% in experiment [8], 1.53% in experiment [9] and 1.46% in [10].
Take `Cc1ccc(-c2cc3c(NC(=O)C4CC4)ncnc3o2)cc1`: the inhibition turned out to be 1.04% in [1]; 2.06% in experiment [2]; 13.3% in experiment [3]; 2.75% in experiment [4]; 3.26% in [5]; 2.89% in experiment [6]. In addition, the inhibition in experiment [7] is 3.69%; in experiment [8], 0.76%; in experiment [9] it was -1.62%; in experiment [10], 9.35%.
